Outcome data for eight compounds are collected here from PubChem BioAssay AID449729 (Southern Research Specialized Biocontainment Screening …, 2010).

Active and inactive are the calls of the source. The rule behind the calls is not given here.

The target of this experiment is Large T antigen (Simian virus 40) (UniProt P03070). Put plainly: SV40 TAg ATPase inhibitors, biochemical, ADP-Hunter, purified TAg, synthesized compounds, set 2 (AID 449729). The settings on record: ADP-Hunter fluorescence; series mostly up to 100 µM.
Large T antigen (Simian virus 40), sequence (P03070 whole entry, looked up): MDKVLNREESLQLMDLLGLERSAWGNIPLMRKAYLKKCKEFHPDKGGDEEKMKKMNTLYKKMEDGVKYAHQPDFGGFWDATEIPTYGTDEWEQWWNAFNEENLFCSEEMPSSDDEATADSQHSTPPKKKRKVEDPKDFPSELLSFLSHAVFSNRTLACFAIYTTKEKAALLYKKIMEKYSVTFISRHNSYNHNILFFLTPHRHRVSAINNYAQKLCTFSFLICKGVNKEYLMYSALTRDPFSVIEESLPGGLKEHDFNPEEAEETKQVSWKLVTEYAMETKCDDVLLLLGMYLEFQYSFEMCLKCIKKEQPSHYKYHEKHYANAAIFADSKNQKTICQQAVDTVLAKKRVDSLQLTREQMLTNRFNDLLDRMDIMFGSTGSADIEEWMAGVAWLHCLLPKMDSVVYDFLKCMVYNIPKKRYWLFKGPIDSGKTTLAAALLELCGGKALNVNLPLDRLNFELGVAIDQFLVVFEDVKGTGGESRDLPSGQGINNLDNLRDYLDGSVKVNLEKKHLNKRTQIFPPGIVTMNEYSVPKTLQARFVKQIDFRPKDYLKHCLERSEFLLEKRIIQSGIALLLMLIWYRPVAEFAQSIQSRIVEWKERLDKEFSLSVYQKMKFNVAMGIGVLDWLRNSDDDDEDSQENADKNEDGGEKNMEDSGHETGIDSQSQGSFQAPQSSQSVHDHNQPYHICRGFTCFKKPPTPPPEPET
For `CC(C)(c1ccc(O)cc1)c1cccc(O)c1`, the call was inactive.

Turning to `C=C(c1cccc(OC)c1)c1cccc(OC)c1`, the compound was classed as inactive.

As for `C=C(c1ccccc1Cl)c1ccccc1Cl`, the compound was called inactive.

For the compound `C=C(c1ccc(Cl)cc1)c1ccc(Cl)cc1`, the outcome was inactive.

Turning to `COc1cccc(C(C)(O)c2cccc(OC)c2)c1`, the compound was classed as inactive.

For the compound `C=C(c1ccc(Br)cc1)c1ccc(Br)cc1`, the compound was classed as inactive.

With `Oc1ccc(C2(c3ccc(O)cc3)CC2)cc1`, the result was inactive.

`C=C(c1ccc(F)cc1)c1ccc(F)cc1`: the call was inactive.
